# Hits are enriched below; roughly 12% of the tested compounds scored in any of these assays.
# L3MBTL1 inh = L3MBTL1 (human) inhibition | Q9Y468 | AlphaScreen L3MBTL1–H3K9me1 peptide binding | Potency, µM (titrated, usually from 57.1 µM), for inactives: at the highest dose activity, negative = inhibition, actives largely listed as inhibitors | hit rate 0.66% among 230,000; also: % is scaled to controls: 0 for no effect and ±100 for the full control effect; nearly all actives have a fitted effect of over 60% in size
#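 First, the protein-peptide complex forms for 30 min at room temperature (L3MBTL1 50 nM, biotinylated H3K9me1 peptide 75 nM). Next, compounds are pin-transferred and incubated 30 min. Finally, AlphaScreen beads are added and read after 30 min.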
# G9a inh = G9a (human) methyltransferase inhibition; G9a H3K9 monomethylation, AlphaScreen, 2 h; Q96KQ7; hit rate 8.8% among 350,000; Potency, µM (top dose mostly 102 µM), inactives show at the top dose activity, negative = inhibition, actives largely listed as inhibitors; also: % is scaled to controls: 0 for no effect and ±100 for the full control effect; nearly all actives have a fitted effect of over 75% in size
# Target sequence (Q96KQ7 913-1193 limits assumed): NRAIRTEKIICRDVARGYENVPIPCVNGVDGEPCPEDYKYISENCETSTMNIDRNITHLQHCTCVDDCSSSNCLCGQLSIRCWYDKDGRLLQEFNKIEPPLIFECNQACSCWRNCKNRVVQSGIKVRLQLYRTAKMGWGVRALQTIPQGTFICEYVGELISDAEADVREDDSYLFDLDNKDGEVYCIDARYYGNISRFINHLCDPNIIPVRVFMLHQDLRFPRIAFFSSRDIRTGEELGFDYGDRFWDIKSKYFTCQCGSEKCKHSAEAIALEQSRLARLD
#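 G9a (20 nM) was preincubated 15 min with compound, then reacted 2 h at room temperature with 500 nM biotin-H3K9 peptide and 20 µM SAM. Monomethyl-H3K9 detected by AlphaScreen using anti-H3K9me1 antibody.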
# JMJD2A Tudor = inhibitors of human JMJD2A Tudor domain | O75164 | AlphaScreen JMJD2A-Tudor / H3K4me3 peptide binding | Potency, µM (series often up to 114 µM), without a hit: top-dose activity change, negative = inhibition, actives largely listed as inhibitors | hit rate 4.4% among 390,000 | AID 504339; also: % is scaled to controls: 0 for no effect and ±100 for the full control effect; nearly all actives have a fitted effect of over 50% in size
# BAZ2B block = blocks human BAZ2B; hit rate 4.4% among 360,000; AlphaScreen BAZ2B-H3K14Ac peptide displacement; Potency, µM (doses to about 114 µM), for inactives: top-dose activity change, negative = inhibition, actives largely listed as inhibitors; Q9UIF8; AID 504333; also: % is scaled to controls: 0 for no effect and ±100 for the full control effect; nearly all actives have a fitted effect of over 60% in size
#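 AlphaScreen displacement: compounds (up to 110uM) incubated 30 min at room temperature with a preformed 50 nM BAZ2B/50 nM biotinylated H3K14Ac peptide complex in PBS pH 7.4 with Tween-20. Donor and acceptor beads at 10 ug/mL final added, 20 min light-protected before reading.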
# Sfp inh = inhibitors of Bacillus subtilis Sfp phosphopantetheinyl transferase. AID 1490. Biochemical Sfp PPTase activity, qHTS. hit rate 3.5% among 310,000. Q9F4F7. Potency, µM, for inactives: largest response in the series, negative = inhibition, usual class: inhibitors;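 also: the enzyme is Sfp with the accession as filed and its product quenches rhodamine fluorescence; 0% = enzyme reaction without inhibitor and -100% = no enzyme wells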
#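 Fluorescence-quenching assay with 15 nM Sfp, 5 uM rhodamine-CoA and 12.5 uM BHQ-2-labelled ybbR peptide in pH 7.6 Hepes/MgCl2 buffer. Enzyme was pre-incubated with compound for 15 min at room temperature. Rate was taken from the 30-min fluorescence change (525/598 nm).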
# HP1b binding inh = HP1-beta chromodomain-methylated histone interaction inhibition | P83916 | AlphaScreen HP1-beta / biotin-H3K9me3 peptide binding | Potency, µM (titrated, usually from 114 µM), inactives show top-dose activity change, negative = inhibition, usual class: inhibitors | hit rate 0.56% among 390,000; also: nearly all actives have a fitted effect of over 70% in size
# Target sequence (P83916 whole entry, looked up): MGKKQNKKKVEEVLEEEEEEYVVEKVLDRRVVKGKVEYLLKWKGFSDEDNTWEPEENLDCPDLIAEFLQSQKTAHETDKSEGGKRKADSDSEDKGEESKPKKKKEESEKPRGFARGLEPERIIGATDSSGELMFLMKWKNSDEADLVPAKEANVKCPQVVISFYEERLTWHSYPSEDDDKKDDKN
#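 AlphaScreen: HP1-beta (50 nM) preformed 30 min with biotin-H3(1-18)K9me3 peptide (50 nM) in PBS pH 7.4, 0.01% Tween-20. Compound added for 30 min at RT, then streptavidin donor/nickel chelate acceptor beads (10 ug/mL) for 30 min.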
# * marks the source's active call; other numbers are inactive results; u = inconclusive; x = not tested or not shown; [ ] = dose if it differs, or a comment. Calls follow the shape of the dose curve; as a rule, active = well fitted curve in the direction sought with a large enough effect; inconclusive = small, poorly fitted or top-dose-only effect, or another doubt; inactive = no such curve, though single readings can be large; an effect the other way counts as inactive or inconclusive. Potency is read from the fitted curve at half-maximal effect.
SMILES,L3MBTL1 inh,G9a inh,JMJD2A Tudor,BAZ2B block,Sfp inh,HP1b binding inh
O=C(c1ccc([N+](=O)[O-])o1)N1CCN(c2nc3c(Cl)cccc3s2)CC1,-22.4%,35.5µM*,u,u,x,-17.4%
CCCCCCC[N+](CC)(CC)CCCCc1ccc(Cl)cc1,12.8%,-4.9%[59 µM],-7.2%,-4.3%,13.1%,38.9%
O=C(CNc1cccc2ccccc12)N/N=C/c1ccc([N+](=O)[O-])cc1,3.0%,8.91µM*,-2.1%,-2.2%,5.7%,37.5%
S=C(NCCc1ccccc1)NCCN1CCOCC1,-1.0%,-4.5%,-7.5%,-8.3%,4.5%,49.7%
CN(Cc1cccs1)C(=O)CCc1c[nH]c2ccccc12,-10.5%,-23.5%,-28.9%,-31.7%,4.6%,14.2%
Cc1sc(NC(=O)C2CCCCC2C(=O)O)c(C(N)=O)c1-c1ccc(C(C)(C)C)cc1 (configuration not stated),5.4%,x,-19.3%,u,79.4µM*,-30.7%
Cc1ccc(N2C(=O)c3oc4cc(C)c(C)cc4c(=O)c3C2c2cccc(O)c2)nc1 (configuration not stated),x,-2.9%[59 µM],1.4%,0.5%,x,48.8%
O=c1[nH]c(CNCc2cccnc2)nc2ccccc12,2.4%,u,-11.8%,-23.6%,25.1µM*,6.4%
COC(=O)c1n[nH]c2ccccc12,2.5%,-4.9%[59 µM],-10.2%,3.6%,13.9%,10.1%
COc1cccc(CN(C(=O)c2cccc(C)c2)C2CCS(=O)(=O)C2)c1 (configuration not stated),x,-5.7%[59 µM],-3.5%,-6.6%,x,19.2%
CC(NCC1COc2ccccc2O1)C(=O)NCc1ccccc1 (configuration not stated),x,44.7µM*,1.26µM*,35.5µM*,u,15.8µM*
COc1ccc(CNC(=O)c2ccc3c(c2)N(C)C(=O)CS3=O)cc1 (configuration not stated),-7.4%,-6.4%,-4.3%,-0.5%,44.7µM*,57.9%
CCc1ccc(NC(=O)N2CCOc3ccc(Cl)cc32)cc1,x,4.0%[59 µM],-4.9%,-6.1%,x,57.3%
O=C(Nc1nnc(-c2ccncc2)o1)c1ccc(Br)s1,x,-26.3%,u,70.8µM*,-6.4%,33.0%
CC(=O)c1cccc(NC(=O)COC(=O)c2ccccn2)c1,x,11.7%[59 µM],0.0%,u,22.3%,22.6%
Cc1cccc(C)c1Nc1nc2ccccc2nc1NS(=O)(=O)c1ccccc1,x,0.2%[59 µM],-9.3%,-3.8%,x,-30.9%
CC(=O)Nc1nc(C(=O)O)cs1,u,22.4µM*,3.98µM*,31.6µM*,u,u
COc1ccc(C(=O)C[n+]2cccc(C)c2C)cc1[N+](=O)[O-],13.5%,x,4.7%,-8.4%,-4.5%,21.1%
Cc1ccccc1-c1n[nH]c(=S)n1Cc1ccccc1,-1.0%,x,u,-16.4%,-2.1%,16.8%
CCCN1C(=O)/C(=C/c2ccc(C)o2)NC1=S,x,7.94µM*,x,u,20µM*,x
COC(=O)[C@H](C)NC(=O)c1cc2c(cn1)[nH]c1ccccc12,x,1.41µM*,39.8µM*,u,8.91µM*,u
O=C(CN1CCc2ccccc2C1)Nc1cccc(S(=O)(=O)N2CCCC2)c1,-10.4%,3.98µM*,u,x,u,u
Cc1cc(O)c(C=O)c2c1C(=O)Oc1c(C)c(O)c3c(c1O2)C(O)OC3=O (configuration not stated),x,u,x,x,-67.0%,x

# Screens as filed in PubChem BioAssay.
